Assay results published in PubChem BioAssay (NCATS).
Several values for one entry are separate records, joined by “and”; a condition that tells them apart may be missing. Equal values may be shown once. A number with no mark means an inactive call. Inconclusive results are not listed. A call without a number means that no potency is given here. Activity calls are given as the source filed them. Unless noted, calls come from the whole dose curve; as a rule, active = well fitted curve in either direction with a large enough effect (not every such curve was filed as active); inconclusive = small, poorly fitted or top-dose-only effect, or another doubt; inactive = flat fitted curve, though single readings scatter.

Assays:
[1] = AP1 Signaling Pathway (AID 357);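 note: ME-180 reporter cells stimulated with EGF at its EC50 level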
Outline: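 A ratiometric CCF4 readout (405 nm excitation; 460 and 530 nm emission) quantified AP-1-driven beta-lactamase in ME-180 cells after 5 h with compound and EC50 EGF; AC50 values were derived for activators and inhibitors.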

[2] = NFAT Signaling Pathway (AID 444);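 note: carbachol stimulus at about its EC50 of 1 µM final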
Outline: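 Read-out: CCF4 FRET ratio (460 nm/530 nm) after 1 h RT dye loading, used for %activity and AC50 from titration series. Cells: Jurkat NFAT-β-lactamase/M1 line, treated with compound plus 1 uM carbachol for 5 h, 37 °C.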

[3] = Stat Signaling Pathway (AID 446);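 note: ME-180 cervical cancer cells given 40 pM IL-6 alongside compound; SIE-controlled beta-lactamase reporter measured as 460/530 nm FRET emission ratio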
Outline: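 Emission at 460 and 530 nm (excitation 405 nm) reports SIE-controlled beta-lactamase in ME-180 cells. Cells received compound with 40 pM IL-6 for 5 hrs at 37 C; data scaled between 300 pM IL-6 and 125 nM JAK-inhibitor controls.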

[4] = target: Glucocorticoid receptor (Homo sapiens) (UniProt P04150); assay: GR-GFP Redistribution (AID 450;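 active = compounds whose dose series gives a full or clear partial fitted curve of increased nuclear translocation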; note: potency is the fitted concentration of half-maximal effect); details: U2OS GR-GFP nuclear translocation, laser cytometry, 2 h
[5] = target: Mitogen-activated protein kinase 10 (Mus musculus) (UniProt Q61831); assay: JNK3 AlphaScreen Assay (AID 530);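 note: kinase came from lysate of stimulated human HepG2 cells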; note: potency is the fitted concentration of half-maximal effect;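 for activity change, negative = inhibition: signal reports phosphorylation of biotinylated GST-cJun 1-79 at Ser73 with 10 µM ATP; series mostly up to about 57 µM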
Outline: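 Kinase buffer: 20 mM Tris-HCl pH 7.6, 10 mM MgCl2, 1 mM DTT, 0.1 mM Na3VO4, 0.01% Tween-20; ATP 10 uM. Substrate biotin-GST-cJun(1-79), enzyme from activated HepG2 lysates. Detection by Ser73 phospho-antibody AlphaScreen.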

[6] = target: 3',5'-cyclic-AMP phosphodiesterase 4B (Homo sapiens) (UniProt Q07343); assay: qHTS Assay for Inhibitors of PDE-IV (AID 607; active = well fitted activation curve with a large enough effect in the main read-out, with a control signal flat, not every such curve was filed as active)
Outline: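 The readout is membrane depolarisation from a cAMP-sensing CNG channel, detected with a potential dye at ex 535/em 590. Cells were HEK293-derived (endogenous PDE-IV) at 1000 cells/well, titrated up to 22.9 uM final.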

[7] = target: Lysosomal acid glucosylceramidase (Homo sapiens) (UniProt P04062); assay: Glucocerebrosidase-p2 (AID 348; in the data active = potency below about 10 µM; note: potency is the fitted concentration of half-maximal effect); details: purified GBA, blue fluorogenic substrate, 40 min
Outline: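 Normal human glucocerebrosidase (0.2 nM) with blue fluorogenic substrate (80 uM final) in citrate/phosphate pH 5.9 with 10mM sodium taurocholate, 0.01% tween-20; 40 min RT, NaOH/glycine stop; fluorescence Ex 365/Em 440; AC50 from a titration from 0.6 nM upwards.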

[8] = target: Cytochrome P450 1A2 (Homo sapiens) (UniProt P05177); assay: p450-cyp1a2 (AID 410; calls by dose curve; note: potency is the fitted concentration of half-maximal effect)
Outline: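 20nM CYP1A2, 100uM Luciferin-ME (=Km), 100mM KPO4; cpd 10 min RT; +NADPH regen, 60 min RT; stop/detect 20 min; luminescence. Normalized to furafylline 57 uM = full inhibition.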

[9] = Cell Viability - BJ (AID 421; calls by dose curve;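 note: potency is the fitted concentration of half-maximal effect; cells exposed to compound for 40 hours at 37 °C before readout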); details: BJ fibroblast viability, qHTS
Outline: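 Cytotoxicity in human BJ foreskin fibroblasts is scored as loss of cellular ATP after a 40-hour exposure, measured by luciferase luminescence. Controls are DMSO and 100 uM tamoxifen.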

[10] = Cell Viability - Jurkat (AID 426;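 active = dose-dependent loss of cell ATP signal giving a full or clear fitted curve, ranked by lower potency value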;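 note: potency is the fitted concentration of half-maximal effect; cells exposed to compound for 40 hours at 37 °C before ATP read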); details: qHTS
Outline: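 Luminescent ATP read-out (CellTiter-Glo, 20 min at room temperature) after 40 hr compound exposure at 37 °C of Jurkat E6-1 cells, 5000/well. Decreased ATP taken as cytotoxicity; AC50 from standard Hill equation.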

[11] = Cell Viability - Hek293 (AID 427;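 active = compounds whose dose-response curve shows a full or clear partial loss of cell viability, called from curve shape rather than a numeric limit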;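 note: potency is the fitted concentration of half-maximal effect; cells exposed to compound for 40 hours at 37 °C before reading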); details: qHTS
Outline: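 qHTS, human embryonic kidney (adenovirus-transformed) cells; 40 hr cpd, 37 °C; CellTiter-Glo ATP luminescence. Norm: DMSO = 0, 100 uM tamoxifen = 100% inhibition. Hill-fit AC50.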

[12] = Cell Viability - HepG2 (AID 433; calls by dose curve;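 note: potency is the fitted concentration of half-maximal effect; potency for ATP loss meaning cytotoxicity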); details: qHTS
Outline: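 Read-out is luciferase-based quantitation of cellular ATP as a measure of viable HepG2 cells after 40 h treatment at 37 °C. Signal decrease is scaled between DMSO-only and 100 uM tamoxifen controls, with AC50 fitted by the Hill equation.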

[13] = Cell Viability - MRC5 (AID 434; calls by dose curve;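 note: potency is the fitted concentration of half-maximal effect; cells exposed to compound for 40 hours at 37 °C; potency reflects cytotoxicity seen as loss of intracellular ATP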); details: MRC5 lung fibroblast viability, qHTS
Outline: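 AC50 values come from Hill-equation fits of intracellular ATP loss, measured by CellTiter-Glo luminescence. Normal lung fibroblasts (MRC5) had 40 hr compound treatment at 37 C, normalized between DMSO and 100 uM tamoxifen.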

[14] = Cell Viability - SK-N-SH (AID 435; calls by dose curve; note: potency is the fitted concentration of half-maximal effect); details: SK-N-SH neuroblastoma cell viability qHTS
Outline: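 Luminescent ATP signal served as the viability read-out after 40 hours of compound treatment of human neuroblastoma SK-N-SH cells. Concentration-response data, scaled between DMSO and 100 uM tamoxifen, gave AC50 values by standard Hill modeling.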

[15] = Cell Viability - N2a (AID 540; active = well fitted curve in the direction sought with a large enough effect; an effect the other way counts as inactive or inconclusive; note: nearly all actives have a fitted effect of over 45% in size)
Outline: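 N2a mouse neuroblastoma, 1500 cells/well, 5 hr settle; compound 40 hr, 37 °C; CellTiter-Glo 20 min RT; luminescence; Hill-fit AC50.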

[16] = Cell Viability - HUV-EC-C (AID 542; active = well fitted curve in the direction sought with a large enough effect; an effect the other way counts as inactive or inconclusive; note: nearly all actives have a fitted effect of over 35% in size)
Outline: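 Luminescent ATP read-out (CellTiter-Glo, 20 min room temperature) after 40 hr compound treatment of HUV-EC-C cells at 37 °C. Concentration-response data fitted with the standard Hill equation to give AC50; tamoxifen and doxorubicin served as positive controls.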

[17] = Cell Viability - H-4-II-E (AID 543; active = well fitted curve in the direction sought with a large enough effect; an effect the other way counts as inactive or inconclusive; note: nearly all actives have a fitted effect of over 35% in size)
Outline: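 qHTS, rat hepatoma H-4-II-E, 1500 cells/well; 40 hr compound exposure, 37 °C; CellTiter-Glo ATP luminescence after 20 min RT; AC50 by standard Hill fit.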

[18] = Cell Viability - SH-SY5Y (AID 544; active = well fitted curve in the direction sought with a large enough effect; an effect the other way counts as inactive or inconclusive; note: nearly all actives have a fitted effect of over 55% in size)
Outline: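 SH-SY5Y, 1500 cells/well, 5 hr pre-incubation 37 °C; cpd 40 hr 37 °C; CellTiter-Glo 20 min RT; luminescence (ATP) read. qHTS concentration-response, Hill fit → AC50. Tamoxifen, doxorubicin as positive controls.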

[19] = Cell Viability - Renal Proximal Tubule (AID 545; active = well fitted curve in the direction sought with a large enough effect; an effect the other way counts as inactive or inconclusive; note: nearly all actives have a fitted effect of over 40% in size)
Outline: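 Luminescent ATP signal (CellTiter-Glo) served as the viability read-out after 40 hr compound exposure of freshly isolated rat proximal tubule cells at 37 °C. Concentration-dependent ATP loss was fitted with the Hill equation to give AC50.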

[20] = Cell Viability - Mesenchymal (AID 546; active = well fitted curve in the direction sought with a large enough effect; an effect the other way counts as inactive or inconclusive;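 note: cells exposed to compound for 40 hours before reading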)
Outline: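 CellTiter-Glo luminescence (intracellular ATP, 20 min room temperature) after 40 hr compound exposure at 37 °C of 1000 glomerulus-derived human kidney mesenchymal cells/well; AC50 values obtained by fitting qHTS concentration-response data to the Hill equation.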

Chain of Lysosomal acid glucosylceramidase (Homo sapiens) (P04062 whole entry, looked up): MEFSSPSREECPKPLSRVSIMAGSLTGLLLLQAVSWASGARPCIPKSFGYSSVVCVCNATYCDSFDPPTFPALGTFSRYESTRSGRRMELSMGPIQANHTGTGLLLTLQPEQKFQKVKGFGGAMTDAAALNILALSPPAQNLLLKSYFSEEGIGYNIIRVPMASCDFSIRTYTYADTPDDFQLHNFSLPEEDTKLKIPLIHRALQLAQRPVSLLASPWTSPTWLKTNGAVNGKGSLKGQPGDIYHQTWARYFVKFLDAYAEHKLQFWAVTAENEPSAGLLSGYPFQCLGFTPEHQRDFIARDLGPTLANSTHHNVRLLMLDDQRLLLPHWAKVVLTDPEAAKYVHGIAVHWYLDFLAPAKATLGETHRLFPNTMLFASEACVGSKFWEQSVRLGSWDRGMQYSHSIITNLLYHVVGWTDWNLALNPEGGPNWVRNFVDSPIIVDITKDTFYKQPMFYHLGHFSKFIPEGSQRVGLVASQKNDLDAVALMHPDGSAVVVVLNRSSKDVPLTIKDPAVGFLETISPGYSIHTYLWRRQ
Chain of 3',5'-cyclic-AMP phosphodiesterase 4B (Homo sapiens) (Q07343 whole entry, looked up): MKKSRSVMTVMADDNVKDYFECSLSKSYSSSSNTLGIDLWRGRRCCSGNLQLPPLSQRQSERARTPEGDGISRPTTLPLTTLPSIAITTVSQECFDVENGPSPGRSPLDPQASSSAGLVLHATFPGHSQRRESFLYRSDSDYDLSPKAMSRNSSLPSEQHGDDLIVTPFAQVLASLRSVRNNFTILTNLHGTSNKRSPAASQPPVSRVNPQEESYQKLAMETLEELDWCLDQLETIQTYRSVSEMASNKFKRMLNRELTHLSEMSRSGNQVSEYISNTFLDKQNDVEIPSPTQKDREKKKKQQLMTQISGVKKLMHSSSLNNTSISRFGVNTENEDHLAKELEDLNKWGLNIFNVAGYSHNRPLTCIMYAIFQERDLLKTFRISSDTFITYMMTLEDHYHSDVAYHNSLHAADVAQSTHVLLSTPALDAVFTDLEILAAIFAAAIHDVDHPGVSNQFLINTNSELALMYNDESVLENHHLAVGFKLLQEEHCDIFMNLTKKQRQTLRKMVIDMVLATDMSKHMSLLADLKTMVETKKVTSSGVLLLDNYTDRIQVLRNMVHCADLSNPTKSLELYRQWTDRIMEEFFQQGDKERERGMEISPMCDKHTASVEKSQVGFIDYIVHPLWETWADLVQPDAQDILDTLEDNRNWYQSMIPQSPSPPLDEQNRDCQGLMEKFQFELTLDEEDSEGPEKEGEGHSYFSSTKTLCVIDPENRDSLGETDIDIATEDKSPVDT
Chain of Glucocorticoid receptor (Homo sapiens) (P04150 whole entry, looked up): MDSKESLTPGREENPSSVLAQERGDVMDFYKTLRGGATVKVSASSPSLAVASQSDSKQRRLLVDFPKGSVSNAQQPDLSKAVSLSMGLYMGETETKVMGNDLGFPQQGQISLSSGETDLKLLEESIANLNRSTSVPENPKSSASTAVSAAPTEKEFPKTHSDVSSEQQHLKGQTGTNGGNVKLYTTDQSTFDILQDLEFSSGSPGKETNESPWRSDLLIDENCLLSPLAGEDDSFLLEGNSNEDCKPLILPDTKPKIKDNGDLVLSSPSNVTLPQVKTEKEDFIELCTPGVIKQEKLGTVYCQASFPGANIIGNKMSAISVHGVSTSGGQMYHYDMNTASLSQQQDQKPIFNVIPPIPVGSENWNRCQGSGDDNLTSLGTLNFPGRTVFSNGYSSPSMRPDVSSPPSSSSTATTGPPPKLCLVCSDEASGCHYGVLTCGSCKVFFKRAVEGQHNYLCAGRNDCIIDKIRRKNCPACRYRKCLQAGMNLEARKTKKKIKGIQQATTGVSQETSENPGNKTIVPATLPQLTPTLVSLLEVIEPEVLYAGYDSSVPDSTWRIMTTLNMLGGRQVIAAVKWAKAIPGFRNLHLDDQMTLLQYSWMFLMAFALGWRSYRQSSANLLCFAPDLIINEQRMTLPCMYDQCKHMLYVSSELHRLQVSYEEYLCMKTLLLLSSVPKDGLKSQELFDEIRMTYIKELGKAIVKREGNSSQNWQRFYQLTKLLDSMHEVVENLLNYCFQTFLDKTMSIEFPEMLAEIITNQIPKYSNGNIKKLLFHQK
Chain of Cytochrome P450 1A2 (Homo sapiens) (P05177 whole entry, looked up): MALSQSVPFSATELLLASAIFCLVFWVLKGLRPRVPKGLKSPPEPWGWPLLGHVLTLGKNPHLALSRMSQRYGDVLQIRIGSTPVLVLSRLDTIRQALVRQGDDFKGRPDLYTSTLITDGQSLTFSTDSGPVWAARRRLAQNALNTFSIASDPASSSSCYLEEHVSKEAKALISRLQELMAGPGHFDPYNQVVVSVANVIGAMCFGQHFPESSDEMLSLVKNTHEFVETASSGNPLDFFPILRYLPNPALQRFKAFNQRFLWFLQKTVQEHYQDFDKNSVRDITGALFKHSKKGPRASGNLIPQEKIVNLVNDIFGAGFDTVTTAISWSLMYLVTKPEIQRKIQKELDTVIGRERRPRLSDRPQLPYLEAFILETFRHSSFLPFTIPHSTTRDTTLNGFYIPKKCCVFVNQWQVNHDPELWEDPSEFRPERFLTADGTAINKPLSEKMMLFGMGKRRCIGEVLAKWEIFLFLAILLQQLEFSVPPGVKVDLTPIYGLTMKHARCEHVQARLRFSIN

With Cc1cc2nc3c(=O)[nH]c(=O)nc-3n(CC(O)C(O)C(O)CO)c2cc1C (centres undefined) the outcome [1] was “inactive”, the outcome [2] was “inactive” and the outcome [3] was “inactive”. For the same compound, the Potency [4] was over 20.6 µM, the Potency [5] was “inactive” and the outcome [6] was “inactive”.

In the case of CC(NCCc1ccc(O)cc1)C(O)c1ccc(O)cc1 (centres undefined), the outcome [1] is reported as “inactive”, the outcome [3] is reported as “inactive” and the Potency [4] is reported as over 20.6 µM.

For NC(=O)c1nnn(Cc2cc(Cl)c(C(=O)c3ccc(Cl)cc3)c(Cl)c2)c1N, the Potency [7] was over 11.4 µM, the outcome [1] was “inactive” and the activity change, negative = inhibition [8] was -2.2% [at 2.29 µM]. The outcome [2] was “inactive”, the outcome [3] was “inactive” and the Potency [4] was over 46 µM. For the same compound, the Potency [5] was “inactive” and the outcome [6] was “inactive”.

With COc1ccc(CCN(C)CCCOc2ccc(S(=O)(=O)c3[nH]c4ccccc4c3C(C)C)cc2)cc1OC the Potency [4] was over 46 µM and the outcome [6] was “inactive”.

In the case of CCCCC(C=O)NC(=O)C(CC(C)C)NC(=O)OCc1ccccc1 (centres undefined), the Potency [4] is reported as over 46 µM, the Potency [5] is reported as “inactive” and the outcome [6] is reported as “inactive”.

For O=S(=O)(O)c1ccc2cc(N=Nc3cc(S(=O)(=O)O)c4cccnc4c3O)ccc2c1, the Potency [7] was over 11.4 µM, the outcome [1] was “inactive” and the activity change, negative = inhibition [8] was -18.8% [at 2.29 µM]. For the same compound, the outcome [2] was “inactive”, the Potency [4] was over 46 µM and the Potency [5] was “inactive”. The outcome [6] was “inactive”.

For Cc1cc(NC(=O)Nc2ccc(N(C)C)cc2)c2cc(F)cc(F)c2n1, the Potency [8] was 0.126 µM (active) and the Potency [4] was over 46 µM.

For CN(C)CCN(Cc1ccc(Cl)cc1)c1ccccn1, the Potency [8] was 12.6 µM (active), the outcome [3] was “inactive” and the Potency [4] was over 20.6 µM. The Potency [5] was “inactive”.

With NS(=O)(=O)c1cc(Cl)c(Cl)c(S(N)(=O)=O)c1 the outcome [1] was “inactive”, the Potency [8] was “inactive” and the outcome [2] was “inactive”. The outcome [3] was “inactive”, the Potency [4] was over 20.6 µM and the Potency [5] was “inactive”. For the same compound, the outcome [6] was “inactive”.

For CC1C(=O)OC2C(O)C34C5CC(C(C)(C)C)C36C(OC(=O)C6O)OC4(C(=O)O5)C12O (centres undefined), the Potency [4] was over 46 µM, the Potency [5] was “inactive” and the outcome [6] was “inactive”.

Compound C[C@@H]1C[C@H]2[C@@H]3CCC4=CC(=O)C=C[C@]4(C)[C@@]3(F)[C@@H](O)C[C@]2(C)[C@@]1(O)C(=O)CO has a Potency [9] of over 92 µM, a Potency [10] of over 92 µM and a Potency [11] of over 92 µM. For the same compound, the Potency [12] was over 92 µM, the Potency [13] was over 92 µM and the Potency [14] was over 92 µM. The outcome [15] was “inactive”, the outcome [16] was “inactive” and the outcome [17] was “inactive”. For the same compound, the outcome [18] was “inactive”, the outcome [19] was “inactive” and the outcome [20] was “inactive”.

For CCC(=C(CC)c1ccc(O)cc1)c1ccc(O)cc1, the Potency [8] was 15.8 µM (active), the Potency [4] was over 20.6 µM and the Potency [5] was “inactive”. For the same compound, the outcome [6] was “inactive”.

In the case of CN1CCN2c3ncccc3Cc3ccccc3C2C1 (centres undefined), the Potency [4] is reported as over 46 µM and the Potency [5] is reported as “inactive”.

With CN(C)c1ccccc1CN1CCCN(Cc2ccccc2N(C)C)C1c1ccncc1 the Potency [7] was over 11.4 µM, the outcome [1] was “inactive” and the Potency [8] was “inactive”. For the same compound, the outcome [2] was “inactive”, the outcome [3] was “inactive” and the Potency [4] was over 46 µM. For the same compound, the Potency [5] was “inactive” and the outcome [6] was “inactive”.

In the case of CN[C@H]1[C@@H](O[C@@H]2[C@H](O[C@@H]3[C@@H](O)[C@@H](O)[C@@H](N=C(N)N)[C@@H](O)[C@@H]3N=C(N)N)O[C@H](C)[C@@]2(O)C=O)O[C@@H](CO)[C@@H](O)[C@H]1O, the outcome [1] is reported as “inactive”, the Potency [8] is reported as “inactive” and the outcome [2] is reported as “inactive”. For the same compound, the outcome [3] was “inactive”, the Potency [4] was over 20.6 µM and the Potency [5] was “inactive”. The outcome [6] was “inactive”.

With COc1nccc(-c2c(-c3ccc(F)cc3)ncn2C2CCC(O)CC2)n1 (centres undefined) the Potency [4] was over 46 µM and the outcome [6] was “inactive”.

With C=C1c2cccc(O)c2C(O)=C2C(=O)[C@@]3(O)C(O)=C(C(N)=O)C(=O)[C@@H](N(C)C)[C@@H]3[C@@H](O)[C@H]12 the outcome [1] was “inactive”, the Potency [8] was “inactive” and the outcome [2] was “inactive”. The outcome [3] was “inactive”, the Potency [4] was over 20.6 µM and the Potency [5] was “inactive”. For the same compound, the outcome [6] was “inactive”.

In the case of CCCCC[C@H](O)C=C[C@H]1[C@H](O)CC(=O)[C@H]1CCCCCCC(=O)O, the Potency [4] is reported as over 46 µM and the Potency [5] is reported as “inactive”.

In the case of Clc1ccc(COC(Cn2ccnc2)c2ccc(Cl)cc2Cl)c(Cl)c1 (centres undefined), the Potency [8] is reported as 1.26 µM (active) and the Potency [5] is reported as “inactive”.

In the case of Cc1ccc(NC(=O)c2cccc(N(C)C)c2)cc1NC(=O)c1ccc(O)cc1, the Potency [8] is reported as 1.26 µM (active), the Potency [4] is reported as over 46 µM and the Potency [5] is reported as “inactive”. For the same compound, the outcome [6] was “inactive”.

For NCC1CCC(C(=O)O)CC1 (centres undefined), the outcome [1] was “inactive”, the Potency [8] was “inactive” and the outcome [2] was “inactive”. For the same compound, the outcome [3] was “inactive”, the Potency [5] was “inactive” and the outcome [6] was “inactive”.

With O=c1cc(-c2ccc(O)c(O)c2)oc2cc(O)cc(O)c12 the Potency [4] was > 20.6 µM and > 46 µM, the Potency [5] was 6.31 µM (active) and the outcome [6] was “inactive”.
